Hits are enriched below; roughly 8.8% of the tested compounds scored in any of these assays.
Lamin A splicing = modulators of lamin A splicing | Potency, µM (titrated, usually from 46.1 µM), without a hit: top-dose ratio change, negative = inhibition, most hits filed as inhibitors | HeLa LMNA splicing GFP/RFP minigene ratio, 48 h | 200,000 compounds, 0.01% hits; active = well fitted inhibition curve with a large enough effect in the signal ratio, with a control signal flat, not every such curve was filed as active; inconclusive = small, poorly fitted or top-dose-only effect, or effect the other way, or a change in a side signal; the % refers to the signal ratio; note: % is set by controls: 0 for no effect and ±100 for the full control effect
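Read-out is the ratio of GFP to DsRed2 object intensity, acquired by 488 nm laser-scanning cytometry on HeLa lamin A-EGFP minigene reporter cells. Compound incubation 48 hrs at 37 °C in Opti-MEM with 2% FBS; DMSO 0.5% final.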
HPGD block = inhibitors of human 15-hydroxyprostaglandin dehydrogenase (HPGD). 150,000 compounds, 4.3% hits. Potency, µM, inactives show at the top dose activity change, negative = inhibition, actives largely listed as inhibitors. P15428. purified HPGD, NADH fluorescence kinetic, PGE2 substrate; note: % is set by controls: 0 for no effect and ±100 for the full control effect
Target sequence (P15428 whole entry, looked up): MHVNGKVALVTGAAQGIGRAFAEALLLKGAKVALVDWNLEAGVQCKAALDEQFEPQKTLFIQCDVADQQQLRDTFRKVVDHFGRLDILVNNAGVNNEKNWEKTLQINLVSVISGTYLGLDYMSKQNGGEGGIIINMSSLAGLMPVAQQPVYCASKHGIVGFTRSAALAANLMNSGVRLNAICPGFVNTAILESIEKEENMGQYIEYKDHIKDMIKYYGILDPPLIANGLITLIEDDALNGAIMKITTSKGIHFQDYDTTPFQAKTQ
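20 nM HPGD preincubated 15 min at room temperature with compound in 50 mM Tris-HCl pH 8, 0.01% Tween 20. Started with 1 mM NAD+ and 30 uM prostaglandin E2; NADH fluorescence (360/450 nm) read 5 times over 30-s intervals, last minus first.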
HTT ATP protect = protects HTT-Q103 PC12 cells, measured by ATP | Potency, µM (doses to about 56.4 µM), for inactives: cytoprotection (ATP increase), actives largely listed as activators | AID 1471 | PC12 HTT-Q103 induced, cytoprotection, ATP luminescence, 40 h | 230,000 compounds, 0.14% hits; active = well fitted curve in the direction sought with a large enough effect; inconclusive = small, poorly fitted or top-dose-only effect, or another doubt; inactive = no such curve, though single readings can be large; an effect the other way counts as inactive or inconclusive; note: % of control where 0% means no effect; nearly all actives have a fitted effect of over 45% in size
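Quantitative HTS on tebufenozide-induced (100 nM) PC12 cells expressing HTTQ103 exon 1–GFP; compounds tested as a concentration series; survival measured via cellular ATP.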
HttQ103 aggreg = inhibitors of mutant huntingtin aggregate formation in PC12 cells | PC12 HttQ103-GFP aggregates, Acumen cytometry, 40 h | Potency, µM (highest dose often 46.1 µM), inactives show at the top dose activity change, negative = inhibition, hits mostly inhibitors | 220,000 compounds, 1.1% hits; active = well fitted curve in the direction sought with a large enough effect; inconclusive = small, poorly fitted or top-dose-only effect, or another doubt; inactive = no such curve, though single readings can be large; an effect the other way counts as inactive or inconclusive; note: % is set by controls: 0 for no effect and ±100 for the full control effect; nearly all actives have a fitted effect of over 60% in size
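Huntingtin Q103 exon 1–GFP aggregates in induced PC12 cells (100 nM tebufenozide) were quantified by cytometry from lysates, with compounds dosed in titration.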
ALDH1A1 inh = ALDH1A1 (human) enzyme inhibition; P00352; Purified ALDH1A1, NADH fluorescence, propionaldehyde substrate; Potency, µM (top dose mostly 75.3 µM), for inactives: top-dose activity, negative = inhibition, actives largely listed as inhibitors; 220,000 compounds, 7.3% hits;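 note: plate controls were no enzyme wells and a reference inhibitor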
Target sequence (P00352 whole entry, looked up): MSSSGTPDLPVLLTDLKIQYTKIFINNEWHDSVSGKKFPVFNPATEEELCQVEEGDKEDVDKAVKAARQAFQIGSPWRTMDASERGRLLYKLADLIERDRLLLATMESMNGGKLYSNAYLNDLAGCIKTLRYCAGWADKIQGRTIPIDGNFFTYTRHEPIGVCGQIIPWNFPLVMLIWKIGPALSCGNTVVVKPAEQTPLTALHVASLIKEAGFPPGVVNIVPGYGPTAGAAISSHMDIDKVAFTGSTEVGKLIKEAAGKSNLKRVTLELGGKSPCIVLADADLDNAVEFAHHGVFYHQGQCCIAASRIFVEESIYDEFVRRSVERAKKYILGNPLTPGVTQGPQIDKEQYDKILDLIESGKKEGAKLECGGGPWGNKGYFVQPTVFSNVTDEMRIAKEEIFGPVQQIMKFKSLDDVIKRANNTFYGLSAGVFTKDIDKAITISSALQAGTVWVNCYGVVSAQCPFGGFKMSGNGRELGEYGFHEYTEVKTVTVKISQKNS
* hit, by the source's call; ? = inconclusive; . = no result shown; [ ] = dose if it differs, or a comment. Unless noted, calls come from the whole dose curve; as a rule, active = well fitted inhibition curve with a large enough effect (not every such curve was filed as active); inconclusive = small, poorly fitted or top-dose-only effect, or another doubt; inactive = no such curve, though single readings can be large or run the other way. Potency is the fitted concentration of half-maximal effect.

SMILES	Lamin A splicing	HPGD block	HTT ATP protect	HttQ103 aggreg	ALDH1A1 inh
Cc1ccc(NCc2ccc(O)c3ncccc23)cc1	.	.	?	-37%[9.22 µM]	3%
Cc1ccc(N2CCn3c2nc2c3c(=O)n(C/C=C/c3ccccc3)c(=O)n2C)cc1C	-8%[46 µM]	.	.	.	.
COc1ccc(CCN2C(=O)CC(NNC(=O)c3ccccc3Br)C2=O)cc1OC (stereo not given)	3%	-7%	.	11%	4%
CCCOc1ccc(OCCSc2ncccn2)cc1	-9%	14µM*	9%[10 µM]	-1%	2%
O=C(/C=C/c1ccc(Br)o1)NCCCN1CCOCC1	.	.	-11%	-5%	2µM*
CN(C)c1ccc(C2N(C(=O)N3CCOCC3)CCN2S(=O)(=O)c2ccccc2)cc1 (stereo not given)	11%	-14%	-17%	9%	1µM*
CCOC(=O)c1ccccc1NC(=O)c1ccc(NS(C)(=O)=O)cc1	-10%	16µM*	5%[10 µM]	-11%	?
Clc1ccccc1Cc1noc(CN2CCN(Cc3ccccn3)CC2)n1	.	.	-5%[10 µM]	9%[9.22 µM]	?
CC(NS(=O)(=O)c1cccc(Cl)c1)C(=O)N(C)C1CCN(C)CC1 (stereo not given)	-14%[46 µM]	.	-18%	?	6%
CSc1ccccc1-n1nnnc1SCC(=O)Nc1cc(C)ccc1C	-20%	-2%	12%	27%	14µM*
O=C(c1ccco1)N1CCN(c2nc3ccc(Cl)cc3s2)CC1	13%[46 µM]	.	.	.	.
c1ccsc1	.	-15%	6%	.	8%
CCC(C(=O)Nc1sc(C(N)=O)c(C)c1C(=O)OC)c1ccccc1 (stereo not given)	.	.	-59%	-7%	13µM*
CN(C)c1ccc(N=Cc2nc(-c3ccccc3)oc2OC(=O)c2cccc(Cl)c2)cc1	-9%	?	-4%[10 µM]	?	13µM*
Cc1ccc(-n2c(CNc3ccc(F)cc3)nnc2SCC(N)=O)cc1	?	.	-35%	22µM*	-2%
Cc1nc(CSc2n[nH]c(=O)n2-c2cccc(F)c2)cs1	.	.	20%[10 µM]	-11%[9.22 µM]	6%
O=C(Nc1ccccc1)c1ccccc1NS(=O)(=O)c1ccc(Cl)s1	?	-5%	9%[10 µM]	1%	0%
CCOc1ccccc1NC(=O)N1CCC(C(=O)c2ccc(F)cc2)CC1	-12%	-10%	3%	18%	5µM*
COc1ccc(NC(=O)CSc2nnc(-c3ccccc3C)n2N)cc1	?	?	3%	35%	13µM*
CN(C)c1ccc(CC(=O)c2nc3ccccc3s2)cc1	2%	-8%	-2%[10 µM]	-10%	7.1µM*
CCOC(=O)c1cc(-c2ccc(OC)cc2)n(CCC(=O)NCc2ccc(OC)cc2)c1C	-8%[46 µM]	.	.	.	.
COc1ccc(CNC(=O)Nc2cn(CC(C)C)c(=O)c3ccccc23)cc1	6%[46 µM]	.	.	.	.
C#CCn1c(=NC(=O)c2ccc(S(=O)(=O)N3CCc4ccccc4C3)cc2)sc2cc(S(N)(=O)=O)ccc21	?	?	-36%[10 µM]	10µM*	?
Cc1cc(C)cc(NC(=S)Nc2cccc3cnccc23)c1	.	.	-13%[10 µM]	1%	11µM*
CC(C)CSc1oc(-c2ccco2)nc1S(=O)(=O)c1ccccc1	.	.	0%[10 µM]	7%[9.22 µM]	.
SMILES	Lamin A splicing	HPGD block	HTT ATP protect	HttQ103 aggreg	ALDH1A1 inh
CC(=O)c1sc2nc(C)cc(C)c2c1N	-2%	?	4%[10 µM]	?	?
Cn1ncc(N=Cc2ccccc2)c1C(=O)Nc1cccc(Cl)c1	0%	-19%	-6%[10 µM]	-6%	2%
COc1ccccc1CN1CCNC(=O)C1=O	-11%[46 µM]	.	.	.	.
COC(=O)CCC(=O)OC1(C)C(=O)C2=CN(c3ccccc3)C(c3ccc(OC)cc3)=CC2=C(Br)C1=O (stereo not given)	8%[9.22 µM]	-12%	-15%[10 µM]	.	3.5µM*
Cn1c(=O)cc(OCCCC(=O)NCc2ccco2)c2ccccc21	?	20µM*	-12%	33%	20µM*
CCOc1ccccc1NC(=O)CSc1nnc(-c2ccco2)o1	-2%	-8%	6%	7%	3%
O=C1c2cccc3c([N+](=O)[O-])ccc(c23)C(=O)N1c1ccc(Cl)cn1	-7%	-21%	-114%	?	-8%
COc1ccc(C(C(=O)NC(C)(C)C)N(C(=O)Cn2nnc3ccccc32)c2cccc(C(C)=O)c2)cc1O (stereo not given)	.	.	-10%[10 µM]	3%[9.22 µM]	.
Cc1ccc(NC(=O)CCC(=O)OCC(=O)c2ccc(Oc3ccc([N+](=O)[O-])cc3)cc2)cc1	-10%	-2%	-1%[10 µM]	4%	1%
CN=c1scc(-c2ccco2)n1/N=C/c1ccc(O)c(O)c1	22%[46 µM]	.	-237%	8.9µM*	28µM*
C=CCSC1=N/C(=C\c2cc(OCC)c(OC(C)=O)c([N+](=O)[O-])c2)C(=O)S1	8%	6.3µM*	-16%[10 µM]	0%	0%
O=C(N/N=C/C=C/c1ccco1)c1cccnc1	1%	-18%	0%	?	?
Cc1ccc(CNC(=O)C2CCN(c3nn4cc(-c5ccc(F)cc5)nc4s3)CC2)cc1	9%[46 µM]	.	.	.	.
Cc1ccc(OCC(=O)Nc2ccccc2C(=O)OCc2cc(=O)n3ccsc3n2)cc1C	2%[46 µM]	.	.	.	.
Cc1cc(C(c2nnnn2Cc2ccccc2)N2CCOCC2)c(C)n1-c1ccc2c(c1)OCO2 (stereo not given)	5%	-12%	13%	1%	13µM*
COc1ccc(-c2noc(CSCC(=O)Nc3cccc(C(F)(F)F)c3)n2)cc1OC	0%[46 µM]	.	.	.	.
O=C(CSc1nc2ccccc2c(=O)n1-c1ccc(SC(F)F)cc1)Nc1ccc(N2CCOCC2)cc1	.	.	-37%	-8%[9.22 µM]	10µM*
O=[N+]([O-])c1ccccc1/C=C/C=N/n1c(-c2ccc(Cl)cc2)n[nH]c1=S	8%	3.2µM*	-4%	33%	?
O=C(Nc1nc2c(s1)CN(Cc1ccccc1)CC2)C1CCCC1	.	.	3%[10 µM]	10%	?
CCOC(=O)C1=C(c2ccccc2)NC(SCC(=O)NC2CCCCC2)=C(C#N)C1c1ccco1 (stereo not given)	4%	-28%	-12%[0.074 µM]	?	18µM*
COc1ccc(NC2=C(Cl)C(=O)N(c3ccccc3)C2=O)c(OC)c1	-24%[46 µM]	.	13%	-4%	?
CCC(=O)N1CCc2cc(CNC(=O)c3cccc(N(C)C)c3)ccc21	9%[46 µM]	.	.	.	.
Cc1c(Br)c([N+](=O)[O-])nn1CC(=O)Nc1cccc2nonc12	.	.	.	18%	3%
Cc1ccc(C)c(NCCC#N)c1	3%	-12%	2%[10 µM]	3%	15%
CO[C@H]1C=CO[C@]2(C)Oc3c(C)c(O)c4c(O)c(c5c(c4c3C2=O)NC2(CCN(CC(C)C)CC2)N=5)=NC(=O)C(C)=CC=C[C@@H](C)[C@@H](O)[C@@H](C)[C@@H](O)[C@@H](C)[C@@H](OC(C)=O)[C@@H]1C	?	-3%	-56%[17.1 µM]	.	8%[20.9 µM]
Cc1noc(C)c1-c1cc(Nc2ccccc2)ncn1	?	.	-41%	.	?

Assay outcomes: PubChem, National Center for Advancing Translational Sciences (NCATS)
